# Compound activity as filed in PubChem.
# TDP1 cell CPT: DT40-hTDP1 cell growth loss with CPT | 420,000 tested, 12% active | Potency, µM (highest dose often 46.2 µM), for inactives: at the highest dose activity change, negative = growth inhibition, hits mostly inhibitors | chicken DT40 Tdp1-/-;hTDP1 cells + 20 nM CPT, ATP luminescence, 48 h; note: % is set by controls: 0 for no effect and ±100 for the full control effect; nearly all actives have a fitted effect of over 55% in size
#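 Cell growth measured by CellTiter-Glo luminescence after a minimum 48 h, 37 C compound exposure with 20 nM CPT in Tdp1-knockout DT40 cells stably expressing hTDP1, seeded 400/well; qHTS titration format.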
# TGFb SMAD3 inh: inhibitors of TGF-b signaling | HepG2 CAGA-GFP TGF-b/SMAD3 reporter, GFP fluorescence, 18 h; TGF-beta stimulated, 500 pg/mL final | Potency, µM (series often up to 46.1 µM), without a hit: at the top dose activity, negative = inhibition, actives largely listed as inhibitors | 410,000 tested, 1.2% active | AID 588855; note: % is set by controls: 0 for no effect and ±100 for the full control effect; nearly all actives have a fitted effect of over 65% in size
#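 Cell-based qHTS in HEPG2 carrying a CAGA-GFP Smad reporter; compounds added before 500 pg/mL final TGF-beta, 18 h incubation at 37 degrees C, GFP fluorescence quantified per cell by imaging cytometry.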
# HT1080 IDH1KD tx: kills HT-1080 cells with IDH1 knockdown; HT-1080 IDH1 knockdown viability, ATP luminescence, 48 h; Potency, µM (doses to about 46.1 µM), without a hit: at the top dose activity, negative = toxicity, most hits filed as cytotoxic; 360,000 tested, 2% active; AID 686971;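 note: 0% = DMSO wells and -100% = cell-free medium wells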
#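 Cytotoxicity counter-line: IDH1KD HT-1080, 48 h, CellTiter-Glo. Curves classed by r2, magnitude and activity.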
# HT1080NT lethal: kills 2HG-producing HT-1080-NT fibrosarcoma cells; Potency, µM (doses to about 46.1 µM), for the others: top-dose activity, negative = less viability, usual class: cytotoxic; 360,000 tested, 1.6% active; HT-1080-NT fibrosarcoma viability, CellTiter-Glo ATP luminescence, 48 h;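 note: NT is the 2HG producing partner of a matched IDH1 knockdown line; 0% = DMSO-treated cells and -100% = media-only wells without cells; nearly all actives have a fitted effect of over 55% in size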
#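 Viability by CellTiter-Glo luminescence after 48 h compound exposure at 37C of HT-1080-NT cells (750/well, RPMI, 5% FBS). % activity scaled between DMSO wells and medium-only wells, then curve-fitted and categorized by curve class.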
# TDP1 cell noCPT: qHTS for Inhibitors of human tyrosyl-DNA phosphodiesterase 1 (TDP1): qHTS in cells in absence of CPT. 420,000 tested, 15% active. Potency, µM (top dose mostly 46.2 µM), inactives show at the top dose activity change, negative = growth inhibition, actives largely listed as inhibitors. DT40 Tdp1-/- hTDP1 cells, no CPT, ATP luminescence, 48 h; note: % is set by controls: 0 for no effect and ±100 for the full control effect; nearly all actives have a fitted effect of over 55% in size
#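 Camptothecin absent (DMSO only). Human TDP1-complemented DT40 knockout cells, 400 cells/well, 37 °C for minimum 48 hr; ATP measured via CellTiter-Glo, 30 min dark incubation, luminescence.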
# HepG2 tox: kills HepG2 cells in TGF-b inhibitor counter-screen; HepG2 CAGA-GFP viability, ATP luminescence, 18 h; Potency, µM (top dose mostly 46.1 µM), inactives show at the highest dose activity change, negative = cytotoxicity, usual class: cytotoxic; 410,000 tested, 0.76% active; AID 588856
#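 CellTiter-Glo luminescence gave cytotoxicity after 18 hours at 37 degrees C. The cells were HepG2 CAGA-GFP in 1% FBS DMEM, stimulated with 500 pg/mL TGF-beta after compound addition. %Activity was normalised to no-cell wells (complete cell-killing) and DMSO (no toxicity), and curves were fitted and classified.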
# Active calls of the source: *; u = inconclusive; x = no result given; ! = not active in a repeat. An excerpt weighted towards active compounds, which were near 17% of everything screened. Calls come from the whole dose curve; as a rule, active = well fitted curve in the direction sought with a large enough effect; inconclusive = small, poorly fitted or top-dose-only effect, or another doubt; inactive = no such curve, though single readings can be large; an effect the other way counts as inactive or inconclusive. Potency is the fitted concentration of half-maximal effect.
SMILES,TDP1 cell CPT,TGFb SMAD3 inh,HT1080 IDH1KD tx,HT1080NT lethal,TDP1 cell noCPT,HepG2 tox
COc1cccc(CNc2ccc3c(c2)ncn3C(C)C)c1OC,u,-17%,-1%,-10%,u,-16%
CC(=O)N(O)CCCCCNC(=O)CCC(=O)N(O)CCCCCNC(=O)CCC(=O)N(O)CCCCCN,21µM*!,-8%,u,u,12µM*!,-3%
O=C(NCc1ccccc1Cl)C1CCCN(C(=O)c2cnn(-c3ccc(F)cc3)c2-n2cccc2)C1 (stereo unspecified),x,-16%,x,x,x,-9%
CCN(C(=O)c1ccco1)c1nc(CC(=O)Nc2ccc(Cl)cc2)cs1,u,-19%,-26%,-29%,16µM*,-9%
CCOC(=O)c1ccc(S(=O)(=O)N2CCC(C(=O)OCC)CC2)cc1,-3%,1%,u,8%,-19%,-3%
Cn1nccc1C(=O)OCC(=O)Nc1cccc(Cl)c1,u,8%,6%,6%,-14%,-3%
Cc1ccc(Nc2c3c(nc4nncn24)CCC3)cc1C,u,x,x,x,16µM*,-36%
Cc1cc(C(=O)NC(C)C2CCCO2)c(C)o1 (stereo unspecified),-1%,-4%,0%,16%,-2%,-9%
Cc1ccc(C)c(NC(=O)CSc2cn(CC(=O)N3CCCC3)c3ccccc23)c1,u,u,x,x,u,3%
COc1ccc(S(=O)(=O)N2CCN(C(=O)c3cc(-c4ccc(C)cc4)n[nH]3)CC2)cc1,26µM*,-1%,-4%,-11%,u,-25%
CCOc1cc(C(=O)N2CCC(CC3CC(c4ccccc4)=NO3)(C(=O)NCc3ccc(OC)cc3)CC2)cc(OCC)c1OCC (stereo unspecified),u,u,-2%,-2%,16µM*,2%
CC(=O)N/C(=C\c1ccc(F)cc1)C(=O)N(C)C,-9%,12%,16%,-1%,-10%,-2%
Cc1nc(SCC(=O)N2CCCc3ccccc32)c2oc3ccccc3c2n1,16µM*,-16%,8%,-2%,u,-49%
Cc1ccc(C)c(OCC(O)CN2CCC(Cc3ccccc3)CC2)c1 (stereo unspecified),21µM*,u,-15%,u,u,-86%
C=C1C=C(C(F)F)n2ncc(C(=O)NCCc3ccc(Cl)cc3)c2N1,13µM*,-18%,x,x,u,-25%
